As usually defined, the inhibition is the change of the read-out against control, counted positive when it falls.

The values that follow come from PubChem BioAssay.

A number with no mark means an inactive call. The rule behind the calls is not given here.

The target in the test is Pantothenate synthetase (Mycobacterium tuberculosis (strain ATCC 25618 / H37Rv)) (UniProt P9WIL5). In words: Coupled enzyme confirmation of inhibitors against recombinant Mtb PanC (AID 375).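 Note: 0% = full reaction with vehicle and 100% = no enzyme background.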 As to conditions: coupled enzyme assay; at 10 µM, hits give high values.
Chain of Pantothenate synthetase (Mycobacterium tuberculosis (strain ATCC 25618 / H37Rv)) (P9WIL5 whole entry, looked up): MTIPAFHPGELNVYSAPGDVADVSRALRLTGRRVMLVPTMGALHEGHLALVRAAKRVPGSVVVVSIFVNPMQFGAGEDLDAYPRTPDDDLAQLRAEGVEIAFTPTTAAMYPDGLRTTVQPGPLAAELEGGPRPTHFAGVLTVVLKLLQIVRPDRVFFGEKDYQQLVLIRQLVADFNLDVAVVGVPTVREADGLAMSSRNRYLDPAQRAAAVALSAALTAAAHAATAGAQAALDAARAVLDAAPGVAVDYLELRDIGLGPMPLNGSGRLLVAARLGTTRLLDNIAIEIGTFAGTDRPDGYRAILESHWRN
In the case of `CCOC(=O)Cn1c(CN2CCN(c3cccc(Cl)c3)CC2)nc2c1c(=O)[nH]c(=O)n2C`, the inhibition was 0%.
`COc1ccc(NC(=O)Cn2nnc(-c3ccccc3N)n2)cc1OC`: the inhibition is 0%.
On to `COc1ccc(OC)c(-c2nc3c(C)n[nH]c(=O)c3[nH]2)c1`, for which the inhibition was 0%.
Under `Cc1ccc(S(=O)(=O)C2(C(=O)Nc3nccs3)CC2)cc1` stands 0%.
Turning to `CC(C)C[C@H](NC(=O)[C@@H]1O[C@H]1C(=O)O)C(=O)NCCCCN=C(N)N`, the inhibition is 1%.
As for `CCCN(CCC)C(=O)c1c(C)[nH]c(C(=O)OCC)c1C`, the inhibition was 0%.
Regarding `COc1cccc(C(=O)Nc2cc(C)c3c(=O)oc4ccccc4c3n2)c1`, the inhibition is 0%.
Consider `COc1ccc(C2(C(=O)N3CCCC3)CCOCC2)cc1OC`, for which the inhibition is 6%.
Take `CSc1ccc(Cn2nnc(C(=O)NCc3ccccc3)c2N)cc1`: the inhibition was 0%.
Under `COc1ccccc1N(CC(=O)NC1CCCC1)C(=O)c1csnn1` stands 1%; under `CCC(Sc1nc2n[nH]c(C)c2c(=N)n1-c1cc(Cl)ccc1C)C(=O)N1CCOCC1` (stereo not given), 0%; under `COc1cccc(NC(=O)c2nc3nc(C)cc(C(F)F)n3n2)c1`, 0%.
On to `COc1cccc(OCc2nc3c4cnn(-c5ccccc5)c4ncn3n2)c1`, for which the inhibition was 0%.
For the compound `Cc1ccccc1-c1nc(CN2CCC(C(=O)NCCCN3CCOCC3)CC2)c(C)o1`, the inhibition was 5%.
As to `O=C(c1ccc(NS(=O)(=O)c2cccs2)cc1)N1CCCCC1`, the inhibition was 0%.
As to `O=C(CSc1nc2ccccc2o1)NC(=O)NCc1ccco1`, the inhibition was 0%.
In the case of `COc1ccccc1-n1c(C)nnc1SCC(N)=O`, the inhibition is 0%.
For `COc1cccc2c(=O)cc(C)n(CC(=O)Nc3ccc(C)c(C)c3)c12`, the inhibition was 0%.
For the compound `CCOC(=O)CSC1=C(C#N)C(c2ccc(Cl)cc2)C(C(=O)OC)C(=O)N1` (stereo not given), the inhibition was 0%.
The value for `O=C(Cc1ccccc1)Nc1nnc(-c2cccs2)s1` was 0%; that for `COc1ccc(C/C(N)=N/n2cnnc2)cc1Cl` was 0%; that for `COc1ccccc1C(=O)Nc1c2c(nn1-c1cccc(C)c1C)CS(=O)(=O)C2` was 7%.
In the case of `Cc1cc(Cl)ccc1OCC(=O)Nn1c(C)ccc1C`, the inhibition is 0%.
Consider `Cn1ccnc1C(O)c1ccco1` (stereo not given), for which the inhibition was 3%.
With `Cc1csc2nc3ccccc3c(=O)n12`, the inhibition is 11%.
For the compound `O=C(Nc1ccc2c(c1)OCCO2)c1cnc2n(c1=O)CCS2`, the inhibition is 0%.
Consider `C=CCn1c(SCC(=O)Nc2ccccc2OC)nnc1-c1ccco1`, for which the inhibition is 4%.
With `COc1cc(-c2noc(-c3cccc(Cl)c3)n2)cc(OC)c1OC`, the inhibition is 0%.
For the compound `O=C(NCCC1=CCCCC1)C1CCN(C(=O)Nc2ccccc2)CC1`, the inhibition was 0%.
On to `O=C(O)C1CCCN(S(=O)(=O)c2ccc(Cl)s2)C1` (stereo not given), for which the inhibition was 2%.
In the case of `Nc1c(S(=O)(=O)c2cccs2)c2nc3ccccc3nc2n1CC1CCCO1` (stereo not given), the inhibition was 0%.
Under `COc1ccc2c(-c3cccnc3)cc(=O)[nH]c2c1` stands 6%; under `Cc1ccccc1NC(=O)CN1CCC(NC(=O)Nc2ccccc2)CC1`, 4%; under `Cc1cccc2cc(CN(Cc3nnnn3C3CCCC3)C3CCCCC3)c(=O)[nH]c12`, 4%.
For `COc1nc(C)ccc1-c1noc(-c2ccncc2)n1`, the inhibition was 2%.
The value for `Cc1cc(C)n(-c2ccc(C(=O)Nc3ccc4c(c3)OCCO4)cc2)n1` was 2%; that for `COC(=O)c1[nH]c2ccccc2c1NS(=O)(=O)c1ccc(OC)cc1OC` was 3%.
On to `CN(C)CC(O)COc1ccc(-c2ccc(C#N)cc2)cc1` (stereo not given), for which the inhibition is 3%.
Regarding `COc1ccc(C2C(C#N)=C(C)NC3=C2C(=O)CC(C)(C)C3)c(OC)c1` (stereo not given), the inhibition was 0%.
In the case of `Cc1cc(NCCCn2ccnc2)n2c(nc3ccccc32)c1C#N`, the inhibition was 0%.
